Assay outcomes (PubChem)
ELG1 DNA repair – inhibitors of ELG1-dependent DNA repair in HEK293T cells; HEK293T ELG1-luciferase reporter, luminescence, 16 h; DNA damage induced by 5-fluorouridine; Potency, µM (highest dose often 46.1 µM), for inactives: at the highest dose activity change, negative = inhibition, usual class: inhibitors; actives 2.3% (n = 330,000); AID 504467; further: nearly all actives have a fitted effect of over 55% in size
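Step one: seed 2,000 cells per well. Step two: pin-transfer compound or DMSO alongside 5-fluorouridine. Step three: incubate 16 hr, 37 °C, 5% CO2. Step four: add ONE-Glo, wait 30 min, read luminescence.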
Gal4-VP16 FLuc – counter-screen for ROR gamma inhibitors: Gal4-VP16 reporter; Drosophila S2 Gal4-VP16 UAS-luciferase, luminescence, 20 h; Potency, µM (titrated, usually from 53.6 µM), inactives show at the highest dose activity, negative = inhibition, hits mostly inhibitors; actives 3.5% (n = 310,000); AID 2546;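 further: Gal4-VP16 expression switched on by copper sulfate through the metallothionein promoter; nearly all actives have a fitted effect of over 50% in size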
TDP1 cell CPT – growth inhibition of DT40 Tdp1-/-;hTDP1 cells with camptothecin (screen for TDP1 inhibitors); chicken DT40 Tdp1-/-;hTDP1 cells + 20 nM CPT, ATP luminescence, 48 h; Potency, µM (top dose mostly 46.2 µM), for inactives: top-dose activity change, negative = growth inhibition, usual class: inhibitors; actives 12% (n = 420,000); further: nearly all actives have a fitted effect of over 55% in size
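Chicken DT40 Tdp1-/- cells stably complemented with human TDP1 were seeded at 400 cells/well in medium containing 20 nM camptothecin, exposed to pin-transferred compounds, and grown at 37 °C for at least 48 hr. Viability was read as ATP luminescence.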
RORg inh – ROR gamma (mouse) transcription inhibition | Drosophila S2 Gal4-RORgamma UAS-luciferase reporter, 20 h | Potency, µM (top dose mostly 53.6 µM), for inactives: at the top dose activity change, negative = inhibition, most hits filed as inhibitors | actives 5.4% (n = 310,000) | AID 2551; further: nearly all actives have a fitted effect of over 60% in size
Target sequence (P51450 whole entry, looked up, the tested form may be a part): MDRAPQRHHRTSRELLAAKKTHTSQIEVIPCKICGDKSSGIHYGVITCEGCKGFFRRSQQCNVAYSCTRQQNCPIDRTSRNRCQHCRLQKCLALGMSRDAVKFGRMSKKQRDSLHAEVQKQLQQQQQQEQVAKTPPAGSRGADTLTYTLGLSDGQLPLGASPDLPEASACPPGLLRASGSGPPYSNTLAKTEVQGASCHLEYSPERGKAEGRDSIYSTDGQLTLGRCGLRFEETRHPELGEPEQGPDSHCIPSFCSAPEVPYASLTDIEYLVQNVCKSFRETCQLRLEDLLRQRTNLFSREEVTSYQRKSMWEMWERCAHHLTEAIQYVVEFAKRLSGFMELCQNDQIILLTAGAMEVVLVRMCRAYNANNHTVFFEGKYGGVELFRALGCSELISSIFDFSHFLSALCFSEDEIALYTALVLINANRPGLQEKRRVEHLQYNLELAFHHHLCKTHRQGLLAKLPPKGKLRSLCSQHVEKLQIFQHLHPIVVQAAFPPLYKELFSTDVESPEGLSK
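Drosophila Schneider cells stably carrying a metallothionein-driven Gal4 DBD–ROR gamma fusion and a UAS-Photinus luciferase reporter were exposed to compound for 1 hr, then induced with copper sulfate (700 uM final) for 20 hr at ambient temperature before luminescence reading.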
TDP1 cell noCPT – qHTS for Inhibitors of human tyrosyl-DNA phosphodiesterase 1 (TDP1): qHTS in cells in absence of CPT | AID 686978, 2013 | Potency, µM (titrated, usually from 46.2 µM), without a hit: at the highest dose activity change, negative = growth inhibition, most hits filed as inhibitors | DT40 Tdp1-/- hTDP1 cells, no CPT, ATP luminescence, 48 h | actives 15% (n = 420,000); further: nearly all actives have a fitted effect of over 55% in size
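Growth kinetics read by CellTiter-Glo luminescence after ≥48 hr at 37 °C. Cells: DT40 Tdp1-/- stably carrying human TDP1, 400 per well, compound exposure in the absence of CPT (DMSO vehicle).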
ALOX12 inh – blocks human arachidonate 12S-lipoxygenase | purified 12hLO, xylenol orange hydroperoxide absorbance | Potency, µM (series often up to 108 µM), for inactives: at the top dose activity change, negative = inhibition, usual class: inhibitors | actives 1.1% (n = 580,000)
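Purified human 12hLO at 150 nM in 25 mM Hepes, 0.01% Triton X-100, pH 7.0, preincubated 15 min at room temperature with compound. Reaction started with 40 uM arachidonic acid, 30 min at room temperature. Hydroperoxide measured by Fe-xylenol orange, 573/405 nm absorbance ratio.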
* marks the source's active call; other numbers are inactive results; i = inactive; ? = inconclusive; . = no result given; [ ] = dose if it differs, or a comment. Most compounds without a hit are left out; they make up all but 15% or so of the library. The call rests on the fitted dose curve; in most records, active means well fitted curve in the direction sought with a large enough effect; inconclusive means small, poorly fitted or top-dose-only effect, or another doubt; inactive means no such curve, though single readings can be large; an effect the other way counts as inactive or inconclusive. On the % scale 0 is the no-effect control and ±100 the full control effect; potency means the concentration at half of the fitted maximal effect.

SMILES	ELG1 DNA repair	Gal4-VP16 FLuc	TDP1 cell CPT	RORg inh	TDP1 cell noCPT	ALOX12 inh
COc1ccc(CN2C[C@@H]3C[C@H]2C(=O)Nc2ccccc2O3)cn1	.	.	.	.	.	-2.4%[176 µM]
O=C(CCN1CCN(c2ccccc2)CC1)c1ccc(Br)cc1	7.9%	?	9.2µM*	35.5µM*	5.8µM*	0.0%
CC(C)(O)/C=C/C(=O)[C@](C)(O)C1[C@H](O)C[C@@]2(C)C3CC=C4C(C[C@H](O)[C@@H](O)C4(C)C)[C@]3(C)C(=O)C[C@]12C (stereo partly specified)	?	.	0.291µM*	.	0.326µM*	.
C=CC[C@@H](CC(=O)N[C@H](CO)Cc1ccccc1)C(=O)NCCOC(=O)[C@@H](CC=C)Cc1ccc(F)cc1	?	.	29.1µM*	.	?	?
Cn1nc(-c2ccc(F)cc2)cc1[C@H]1CN2CC[C@H]1C[C@@H]2CNC(=O)N1CCOCC1	.	.	.	.	.	6.7%[176 µM]
COc1ccc(-c2cn(C[C@H]3CC4CCN3C[C@@H]4C(=O)NCc3ccc(F)cc3)nn2)cc1 (stereo partly specified)	.	.	.	.	.	-1.0%
Cc1ccc(OP2(=O)Nc3cc(C)c(C)cc3S2)cc1 (stereo unspecified)	.	.	?	.	?	20µM*
CC(C)Cn1cc(C(=O)NCC2CCCN2C)c2ccccc21 (stereo unspecified)	.	.	.	.	.	-1.9%
CCCN1[C@@H]2c3cccc(=O)n3C[C@H]1[C@H](CO)[C@H]2C(=O)OC	.	.	.	.	.	-0.1%
O=C(NC1CC1)[C@H]1CN2CC[C@H]1C[C@@H]2Cn1cc(-c2ccc(-c3ccccc3)cc2)nn1	.	.	.	.	.	4.1%[176 µM]
CCC(C)NC(=O)c1c(N)n(CCCOC)c2nc3ccccc3nc12 (stereo unspecified)	16.4µM*	-10.8%	-6.3%	7.2%	?	-4.2%
Cc1ccc(-n2nnnc2C2(NC(C)C)CCCCC2)cc1	.	.	.	.	.	4.6%
CNC(=O)Oc1cccc(-c2cn3cc(OC(=O)NC)ccc3n2)c1	?	?	?	?	20.6µM*	4.6%
O=C1c2ccccc2-c2c1nc1c([n+]2[O-])CCCC1	?	-0.3%	11.6µM*	-0.2%	?	309.6%
CCOC(=O)C1=C(CN2CCN(c3ccc(C)cc3C)CC2)NC(=O)NC1c1ccc(OC)cc1 (stereo unspecified)	.	.	?	.	?	44.7µM*
CN(C(=O)Cc1ccc2c(c1)OCO2)C1CCCN(Cc2ccccc2F)C1 (stereo unspecified)	.	.	?	.	?	-9.3%
Cc1ncc2c(n1)C[C@@H]1CC[C@H]2N1C(=O)c1ccc2c(c1)OCO2	.	.	.	.	.	9.1%
CN(C)[C@@H]1C(=O)C(C(N)=O)=C(O)[C@@]2(O)C(=O)C3=C(O)c4c(O)ccc(Cl)c4[C@@](C)(O)C3C[C@@H]12 (stereo partly specified)	11.5%	-11.8%	?	-15.6%	23.1µM*	-24.7%
COc1ccc(C(=O)CCNc2ccc(F)cc2)cc1	?	-19.7%	?	-7.7%	?	i
CNC(=O)Oc1cc2c(cc1C(C)(C)C)CCC2	.	.	16.4µM*	.	16.4µM*	6.8%
Cc1ccc(-c2nc3ccccc3c(=O)n2-c2ccc(O)cc2)cc1	-11.9%	-0.8%	2.59µM*	?	4.11µM*	8.9%
CC(C)c1c(C(=O)NC(c2cccnc2)C(F)(F)F)cnn1-c1nccc(-c2cccs2)n1 (stereo unspecified)	.	.	?	.	13µM*	8.3%
CC(C)c1ccc(-n2c(O)c(/C=N/NC(=O)c3ccccc3O)c(=O)[nH]c2=S)cc1	0.0%	4.47µM*	0.5%	0.316µM*	6.8%	39.8µM*
CCCNC(=O)OC[C@H]1C[C@@H]2CCN1C[C@@H]2c1cc(-c2ccccc2)nn1C	.	.	.	.	.	6.2%[176 µM]
COc1ccc2ccc(O)c(CN3CC=C(c4ccccc4)CC3)c2c1	7.8%	4.2%	?	-22.8%	18.4µM*	?
SMILES	ELG1 DNA repair	Gal4-VP16 FLuc	TDP1 cell CPT	RORg inh	TDP1 cell noCPT	ALOX12 inh
O=C(Nc1ccc2c(c1)OCCO2)c1cccn(Cc2cccc([N+](=O)[O-])c2)c1=O	.	.	?	.	13µM*	-20.2%
CCC1C(c2cc(OC)c(OC)c(OC)c2)c2cc3c(cc2OC1N1CCCC1)OCO3 (stereo unspecified)	.	.	5.17µM*	.	4.11µM*	?
Cc1ccc(N2C(=O)NC(=O)C(CCc3ccccn3)(Cc3cccc(Cl)c3Cl)C2=O)cc1 (stereo unspecified)	-23.0%	-4.6%	-9.2%	-7.1%	3.4%	-1.6%
COc1cccc(-n2c(/C=C/c3cccc(C)c3)nc3ccccc3c2=O)c1	.	.	?	.	23.1µM*	?
CC/C(=N\NC(=O)c1ccccc1O)c1c(O)n(C2CCCCC2)c(=O)[nH]c1=O	0.2%	8.91µM*	-10.0%	2.51µM*	12.6%	-17.7%
Cc1ccc2c(c1)C1CN(C)CCC1N2C(=O)c1cccs1 (stereo unspecified)	-1.2%	0.0%	18.8%	20.9%	-0.7%	0.0%
O=[N+]([O-])c1ccc(NC2CCCCC2)c2ccncc12	.	.	.	.	.	-17.0%
CC(C)(C)c1cc2c(c(C(C)(C)C)c1)Oc1cc(C#N)c(C#N)cc1O2	.	.	.	.	.	8.8%
Cc1c(C(=O)Cn2cnc3ccccc32)c2ccccc2n1C	.	.	.	.	.	37.6%
COc1ccc(-c2cc([C@H]3CN4CC[C@H]3C[C@@H]4CNS(=O)(=O)c3cccs3)n(C)n2)cc1	.	.	.	.	.	9.5%
Cc1ccccc1-n1c(/C=C/c2ccccn2)nc2ccccc2c1=O	?	-6.4%	18.4µM*	16.6%	23.1µM*	25.8%
OC[C@H]1O[C@@H](n2cnc3cc(Cl)c(Cl)cc32)[C@H](O)[C@@H]1O	8.91µM*	.	?	.	14.6µM*	9.3%
CCOc1cccc(C2NCc3ccccc3-n3cccc32)c1O (stereo unspecified)	-0.9%	-2.5%	?	2.4%	?	0.0%
